Experimental data as given in PubChem BioAssay (NCATS).
Records with an inconclusive call do not appear. A number with no mark means an inactive call. The source made the active and inactive calls. Calls come from the whole dose curve; as a rule, active = well fitted cell-killing curve with a large enough effect; inconclusive = small, poorly fitted or top-dose-only effect, or effect the other way; inactive = flat fitted curve, though single readings scatter.

test system: CAOV3; test: Primary qHTS to identify gynecologic anti-cancer compounds using libraries of approved drugs and bioactive compounds (AID 1345084); conditions: Gynecologic cancer cell panel viability, ATPlite luminescence, 48 h; series mostly up to 57.5 µM; activity change, negative = cytotoxicity: at the top concentration; note: nearly all actives have a fitted effect of over 55% in size
Text: National Center for Advancing Translational Sciences [NCATS] Assay Overview: Chemotherapeutic drug responses vary from cancer to cancer and from patient to patient. These variations could be caused by a number of factors including patient genomic background, tumor mutations, tumor heterogeneity, and aspects of drug treatment. Chemotherapeutic drug resistance is also a common issue and can lead to ineffective treatment and patient death. Here we have profiled the cell killing effects of thousands of compounds to characterize the responses in three gynecological cancers, identify cancer-selective compounds, and understand the diversity of responses to these compounds from pan-cancer suppressors to single cell line selective compounds. In this assay, we screened a 7,914 compound drug library that included approved drug and bioactive compounds in six ovarian, three cervical, and […] placental cancer cell lines using the ATPlite assay for cell viability. […] The cervical cancer cell lines included HeLa, Ca Ski, and C-33 A. The placental cancer cell lines included JEG-3. HEK 293T cells were used as the control cell line to determine the selectivity index. ATPlite is a luminescence based assay reliant on the conversion of a luciferase substrate to light in the presence of ATP. As a cytotoxic compound will suppress growth and decrease the number of cells, the concentration of ATP will decrease, and less light signal will be detected in the well.
Assay Protocol Summary: 1,000 cells in 4 uL of media were dispensed into white, solid bottom 1536-well plates using a Multidrop Combi (Thermo Scientific). The Assay plates were incubated for 16 hours at 37 C with 5% CO2 in assay plates, followed by the addition of 23 nL of DMSO or drug dissolved in DMSO. Each compound was assayed in five concentrations (0.092, 0.46, 2.3, 11.5, and 57.5 uM), using the automated Wako 1536 Pin Tool workstation and incubated at 37 C with 5% CO2 48 hours. 4 uL of ATPlite, the ATP monitoring reagent, was then added to the each well of the assay plates using the Multidrop Combi reagent dispenser followed by incubation for 15 minutes at room temperature. The resulting luminescence was measured using the ViewLux plate reader.
% is set by controls: 0 for no effect and ±100 for the full control effect.

SMILES | activity change, negative = cytotoxicity | Potency
O=C(C1CC1)N1CC[C@@H](Cc2n[nH]c(=O)n2-c2ccc(-c3ccc4occc4c3)cc2)C1 | 21.4% [at 25.3 µM] | 
CCC(=O)O[C@]1(C(=O)CCl)[C@@H](C)C[C@H]2[C@@H]3C[C@H](F)C4=CC(=O)C=C[C@]4(C)[C@@]3(F)[C@@H](O)C[C@@]21C | -12.8% | 
O=C1NCc2nc3ccccc3c(=O)n2C1Cc1c[nH]c2ccccc12 (stereo not given) | 0.474% [at 38.5 µM] | 
O=C1[C@H](O[C@@H]2O[C@H](CO)[C@@H](O)[C@H](O)[C@H]2O)Oc2ccccc2N1O | 20.6% [at 38.5 µM] | 
CC(=O)O[C@H]1CC[C@@]2(CI)C(=CC[C@@H]3[C@@H]2CC[C@]2(C)[C@@H]([C@H](C)CCCC(C)C)CC[C@@H]32)C1 | 9.25% [at 11.6 µM] | 
CC(C)NC[C@H](O)COc1ccc(CCOCC2CC2)cc1 | -5.43% | 
C=C1CC2(C(=O)O)CC1CCC2C1(C)CCCC2(C)C(=O)OC(O)C21 (stereo not given) | -10.6% [at 38.5 µM] | 
OC[C@H]1O[C@@H](OCCc2ccc(O)cc2)[C@H](O)[C@@H](O)[C@@H]1O | 3.95% | 
CCCC1=CC2=C(CO1)C(=O)C(C)(OC(=O)c1c(C)cc(OC)cc1O)C(O)C2 (stereo not given) | 6.71% [at 25.3 µM] | 
COCCN(C)Cc1ccc2nc3sc(C(=O)N(C)C4CCCCC4)cn3c2c1 | 11.4% | 
Cc1c(-c2ccnn2C)cc(C(=O)NCc2ccc(S(C)(=O)=O)cn2)c(=O)n1-c1cccc(C(F)(F)F)c1 |  | inactive
C[C@@H]1C(=O)O[C@H]2CC34[C@H]5C[C@@H](C(C)(C)C)C36[C@@H](OC(=O)[C@@H]6O)O[C@@]4(C(=O)O5)[C@]21O (stereo not given in full) | -2.64% [at 25.3 µM] | 
C=C[C@@]1(C)CC(=O)C2[C@](C)(O1)[C@@H](OC(C)=O)[C@@H](O)[C@H]1C(C)(C)CCC[C@]21C (stereo not given in full) | 10.9% [at 11.6 µM] | 
C[C@@H]1C[C@H]2[C@@H]3CCC4=CC(=O)C=C[C@]4(C)[C@@]3(F)[C@@H](O)C[C@]2(C)[C@@]1(O)C(=O)COP(=O)(O)O | 12.4% | 
Nc1nc(CC(=O)Nc2ccc(CCNCC(O)c3ccccc3)cc2)cs1 (stereo not given) | 19.4% | 
CC(C)[C@@H](C)/C=C/[C@@H](C)[C@H]1CC[C@H]2C3=CC=C4C[C@@H](O)CC[C@]4(C)[C@H]3CC[C@]12C | 4.74% [at 25.3 µM] | 
CC(C)CC(=O)OC[C@H]1O[C@@](COC(=O)CC(C)C)(O[C@H]2O[C@H](CO)[C@@H](O)[C@H](O)[C@H]2O)[C@@H](OC(=O)CC(C)C)[C@@H]1OC(=O)CC(C)C | -10.2% [at 25.3 µM] | 
C=C1CC2C3(C)C(OC(C)=O)CC(=O)OC(C)(C)C3C(O)C(OC(C)=O)C2(C)C2C(=O)OC(C)C(=O)C12C (stereo not given) | -14.8% [at 25.3 µM] | 
O=c1ccn(C2OC(CO)C(O)C2O)c(=O)[nH]1 (stereo not given) | 1.33% | 
C[C@@H]1O[C@@H](O[C@@H]2[C@@H](O)[C@H](O[C@@H]3[C@@H](O)[C@@H](O)[C@H](O[C@H]4[C@H](OC(=O)[C@]56CCC(C)(C)C[C@H]5C5=CCC7[C@@]8(C)C[C@H](O)[C@H](O[C@@H]9O[C@@H](C)[C@H](O)[C@@H](O)[C@H]9O)[C@@](C)(CO)C8CC[C@@]7(C)[C@]5(C)C[C@H]6O)O[C@H](C)[C@H](O)[C@@H]4O)O[C@H]3C)OC[C@H]2O)[C@H](O)[C@H](O)[C@H]1O (stereo not given in full) | 7.84% [at 6.55 µM] | 

SMILES | activity change, negative = cytotoxicity | Potency
O=C(c1ccc(C#Cc2cccc(F)c2)cn1)N1CC2CC2C1 (stereo not given) | -5.4% | 
C=CC(C)(O)CO[C@@H]1O[C@H](CO)[C@@H](O)[C@H](O)[C@H]1O (stereo not given in full) | -11% | 
CC1CCCC2OC2C(=O)c2c(O)cc(O)cc2CC(=O)O1 (stereo not given) | -16.7% | 
CC1=C(CC(=O)O)c2cc(F)ccc2C1=Cc1ccc(S(C)(=O)=O)cc1 | 17.3% | 
CCC(C)/C=C(C)/C=C/C1=CC2=C(Cl)C(=O)C(C)(OC(C)=O)C(=O)C2=CN1CCCC(=O)O (stereo not given) | -1.78% [at 25.3 µM] | 
COC(=O)C1C(CC(C)=O)C=CC(O)C12Oc1cc(C)cc(O)c1C2=O (stereo not given) | 0.139% [at 38.5 µM] | 
COc1cc(C/C(=C/NC(C)=O)N(CC(=O)Cc2ccccc2)C(C)=O)cc2c1OCO2 | -7.4% [at 25.3 µM] | 
CCC(=O)NS(=O)(=O)c1ccc(-c2c(-c3ccccc3)noc2C)cc1 | 23.1% | 
COc1cc(/C=C/C(=O)OC[C@H]2O[C@H](O[C@]3(CO)O[C@H](CO)[C@@H](O)[C@@H]3O)[C@H](O)[C@@H](O)[C@@H]2O)cc(OC)c1O | 25.9% [at 25.3 µM] | 
Cc1ccc(Sc2cncc3sc(C(N)=O)cc23)cc1 | 24.4% | 
CC(C)(C)c1cc(CN2CCN(CC(O)c3ccc(Cl)cc3)CC2)cc(C(C)(C)C)c1O (stereo not given) | 6.81% | 
C/C=C(\C)C(=O)O[C@H]1[C@@H](O[C@]2(COC(=O)CC(C)C)O[C@H](COC(=O)C(C)C)[C@@H](OC(C)=O)[C@@H]2O)O[C@H](COC(C)=O)[C@@H](O)[C@@H]1O | 1.67% [at 25.3 µM] | 
COc1ccc2c(c1)O[C@H](O[C@@H]1O[C@H](CO)[C@@H](O)[C@H](O)[C@H]1O)C(=O)N2 | 25.2% [at 38.5 µM] | 
C[C@H](NCc1ccc(OCc2ccccc2F)cc1)C(N)=O | 27.3% | 
CC1(C)CC2C(C1)C1(C)CCC13OC3(CO)C2O (stereo not given) | 12.5% | 
CC(C)CC(=O)O[C@@H]1OC=C(CO[C@@H]2O[C@H](CO[C@@H]3O[C@H](CO)[C@@H](O)[C@H](O)[C@H]3O)[C@@H](O)[C@H](O)[C@H]2O)[C@H]2C[C@H](O)[C@@H](CO)[C@@H]12 | 6.92% [at 25.3 µM] | 
COCCCNCC1COc2ccccc2O1 (stereo not given) | -8.16% | 
CC[C@H](C)/C=C(C)/C=C/C(=O)Cc1cc(O)c(C)c(O)c1C=O | -1.18% [at 38.5 µM] | 
CCC(C)(O)C(O)C(=O)OCc1ccc(O[C@@H]2O[C@H](CO)[C@@H](O)[C@H](O)[C@H]2O)c(OC)c1 (stereo not given in full) | 17.9% [at 25.3 µM] | 
COc1cc(NC(=O)c2ccccn2)ccc1Cl | 1.22% | 
